From PubChem BioAssay
Hits are enriched below; roughly 1.1% of the tested compounds scored in any of these assays.
TrxR1 inh: blocks rat thioredoxin reductase 1 | O89049 | recombinant rTrxR1, NADPH fluorescence consumption, selenite substrate | Potency, µM (doses to about 114 µM), for the others: at the highest dose activity change, negative = inhibition, actives largely listed as inhibitors | 1% of 390,000 active | AID 588453; further: potency means the concentration at half of the fitted maximal effect; nearly all actives have a fitted effect of over 65% in size
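Rat TrxR1 (90 nM in the dispensed reagent) was pre-reduced with 400 uM NADPH for 5 min at room temperature, then incubated with compound for 15 min. After 400 uM selenite was added, NADPH fluorescence (Ex 340/Em 450 nm) was followed for 8 min.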
GALK inhibitor: galactokinase (human) inhibition. Purified GALK, Kinase-Glo residual ATP luminescence. Potency, µM (titrated, usually from 57.5 µM), for the others: at the top dose activity change, negative = inhibition, usual class: inhibitors. 0.007% of 270,000 active. P51570; further: potency means the concentration at half of the fitted maximal effect
Target sequence (P51570 whole entry, looked up): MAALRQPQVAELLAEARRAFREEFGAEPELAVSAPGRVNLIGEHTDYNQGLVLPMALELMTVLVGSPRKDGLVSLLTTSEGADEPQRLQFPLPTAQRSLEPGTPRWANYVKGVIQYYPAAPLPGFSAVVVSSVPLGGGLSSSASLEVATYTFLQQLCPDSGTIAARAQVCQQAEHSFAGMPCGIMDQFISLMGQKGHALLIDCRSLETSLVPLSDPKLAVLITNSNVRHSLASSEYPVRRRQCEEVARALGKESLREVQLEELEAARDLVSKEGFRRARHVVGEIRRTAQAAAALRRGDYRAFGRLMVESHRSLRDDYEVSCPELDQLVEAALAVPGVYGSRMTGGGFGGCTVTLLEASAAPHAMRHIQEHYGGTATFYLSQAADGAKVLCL
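Compounds were pin-transferred into ATP buffer (35 uM final), then GALK plus galactose (5 nM, 100 uM final) was added. After 1 h at room temperature, Kinase-Glo Plus was added and luminescence read after 10 min.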
PI4K2A inh: blocks human PI4K2A kinase activity; Q9BTU6; purified PI4K2A, ADP-Glo luminescence, 1 h; stronger effect = lower value; activity change, negative = inhibition, % at 76.9 µM; 0.13% of 420,000 active; AID 1346378; in the data active means activity change below about -50%; inconclusive means mostly about -30% to -49%;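 further: -100% = wells without enzyme as full effect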
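ADP-Glo luminescence measured ADP generated by PI4K2A enzyme (4 ug/mL before mixing) with 1.2 mM PI substrate (pre-mix) and 300 microM ATP (pre-mix). Tris pH7.5 buffer with MgCl2, Triton X-100; 1 h reaction at ambient temperature.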
TrxR1 substrate: is turned over as a substrate by rat TrxR1 | O89049 | AID 588456 | purified TrxR1 substrate turnover, NADPH consumption readout | Potency, µM (highest dose often 114 µM), inactives show at the top dose activity change, negative = substrate turnover | 0.01% of 390,000 active; further: potency means the concentration at half of the fitted maximal effect; nearly all actives have a fitted effect of over 50% in size
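Rat TrxR1, dispensed at 90 nM, was prereduced with 400 uM NADPH (final) for 5 min at ~22 deg C, then incubated with compound 15 min before 400 uM selenite. A first-read NADPH fluorescence drop versus no-compound background flagged substrates.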
Numbers without * were called inactive; ? = inconclusive; . = no result shown; [ ] = dose if it differs, or a comment. Unless noted, the call rests on the fitted dose curve; in most records, active means well fitted curve in the direction sought with a large enough effect; inconclusive means small, poorly fitted or top-dose-only effect, or another doubt; inactive means no such curve, though single readings can be large; an effect the other way counts as inactive or inconclusive. Unless noted, on the % scale 0 is the no-effect control and ±100 the full control effect.

SMILES	TrxR1 inh	GALK inhibitor	PI4K2A inh	TrxR1 substrate
Oc1cc(CNCc2ccccc2)c(O)cc1CNCc1ccccc1	79µM*	.	-26	-10%
N#CCCn1cc(C=C(C#N)C#N)c(-c2ccc(-c3ccccc3)cc2)n1	79µM*	-2%	1	16%
O=C(O)COc1ccccc1C(Nc1cccnc1)c1cc(Cl)c2cccnc2c1O (stereo not given)	0.56µM*	-1%	-16	1%[57.1 µM]
CN1C=CC(=C2C(=O)c3ccccc3C2=O)C=C1	.	0%	.	.
COc1cc2c(cc1NC(=S)NC(=O)/C=C/c1ccco1)oc1ccccc12	13%	-4%	-3	-1%
CC(C)Cn1c(CN2CCN(c3cccc(Cl)c3)CC2)nc2c1c(=O)[nH]c(=O)n2C	18%	.	0	5%
O=C(Cn1nnc(-c2cccc(C(F)(F)F)c2)n1)NCc1ccc(F)cc1	11%	.	5	11%[11.4 µM]
NC(=O)c1ccc(NC(=O)COC(=O)/C=C/c2ccc(Br)o2)cc1	45µM*	.	-5	-5%
O=C(O)c1cccc2c1C(=O)c1ccccc1C2=O	-9%	8%	13	-7%
Cc1cc(C(=O)NCc2ccccc2)c2c(C)nn(-c3cccc(F)c3)c2n1	26%	.	1	62%
Oc1ccc(NCc2ccccc2OCc2ccc(Cl)cc2)cc1	79µM*	.	-53*	-18%
Cc1cc(C)nc(SCc2cc(=O)c(OC(=O)c3ccc(S(=O)(=O)N4CCCC4)cc3)co2)n1	16µM*	1%	16	4%
Cc1nn(-c2ccccc2)c(Cl)c1CN(C(=O)CCl)c1ccc(Cl)cc1	22µM*	-4%	25	-10%
CN(C)c1ccc(C(=C2C=CC(=[N+](C)C)C=C2)c2ccc(N(C)C)cc2)cc1	-14%	.	-59*	3%[0.0914 µM]
COc1cccc(C(=O)Nc2ccc(C(=O)c3ccccc3)cc2)c1	25%	-6%	1	2%
COc1ccccc1-c1cc(C(=O)Nc2cc(C)on2)no1	-1%	-2%	-85*	0%
Cc1cccc(NC(=S)NCC23C=CC(O2)C2C(=O)N(c4ccc(Cl)cc4)C(=O)C23)c1 (stereo not given)	7.9µM*	0%	-1	-1%
COc1cccc(CC(=O)O[C@@H]2CCC[C@@]3(C(=O)N(Cc4ccccc4)c4ccccc43)[C@H]2NC(=O)CCc2ccccc2)c1	.	.	-1	.
COc1ccc(Cl)cc1C(=O)OCC(=O)c1c(N)n(C)c(=O)n(C)c1=O	.	.	-71*	.
O=C(O)c1ccc(Cl)c(S(=O)(=O)Nc2ccccc2C(=O)Nc2ccc(Cl)cc2)c1	7%	-2%	-5	-4%
CCc1cccc(NC(=O)CCn2c(=O)c3cccn3c3cccnc32)c1	30%	.	3	14%
O=c1c(C(c2ccc(Br)cc2)c2c(O)nc3n(c2=O)CCCS3)c(O)nc2n1CCCS2	7.1µM*	-4%	7	?
COc1ccc(/C=C2\CC/C(=C\c3ccc(OC)c(OC)c3)C2=O)cc1OC	-20%	-3%	1	?
O=C1C(=O)N(CCN2CCOCC2)C(c2ccccn2)/C1=C(/O)c1ccc(F)cc1 (stereo not given)	?	2%	-4	-10%
Cc1cc(N)n2nc(-c3ccccc3)cc2n1	5%	.	-54*	43%
SMILES	TrxR1 inh	GALK inhibitor	PI4K2A inh	TrxR1 substrate
COC(=O)C(NC(=O)COc1ccccc1)(Nc1nc2c(s1)CCCC2)C(F)(F)F (stereo not given)	32µM*	-3%	-6	-7%
O=C(Cc1ccc(S(=O)(=O)N2CCOCC2)s1)Nc1ccccc1N1CCCC1	11µM*	3%	0	-2%
COc1cc(OC)c(C#N)c(S(=O)(=O)Cc2ccccc2)c1	10%[57.1 µM]	-1%	1	10%[57.1 µM]
CCOc1ccc(C(Nc2cccnc2)c2cc(Cl)c3cccnc3c2O)cc1 (stereo not given)	2.8µM*	8%	-3	9%[11.4 µM]
COc1cc(OC)cc(-c2nc3nc(C)c(CCC(=O)Nc4ccc(F)cc4F)c(C)n3n2)c1	-3%	.	-4	-5%
CCN1CCc2nc(N)oc2CC1	22µM*	.	-9	13%[57.1 µM]
O=C(NNS(=O)(=O)c1ccc(Cl)cc1)NC1CCCCC1	13%[57.1 µM]	-3%	-7	-6%[57.1 µM]
CN(C)c1ccc(C(=C2C=CC(=[N+](C)C)C=C2)c2ccccc2)cc1	.	.	-10	.
O=C(CCC(=O)c1ccc(F)cc1)OCc1nnc(-c2ccc([N+](=O)[O-])cc2)o1	50µM*	.	-4	-12%
CC(C)C(=O)NCC(c1ccc2c(c1)OCO2)N1CCN(c2ccccc2F)CC1 (stereo not given)	19%[57.1 µM]	.	3	3%[57.1 µM]
CCOC(=O)c1nnn(-c2nonc2-n2cccc2)c1CCl	13µM*	-1%	-1	13%
O=C1C=CC(=Nc2ccc(F)cc2)O1	7.1µM*	.	1	1%
CCOC(=O)c1cnc2c(F)ccc(F)c2c1Sc1ccccc1	56µM*	3%	13	-11%
CCc1ccc(S(=O)(=O)NC(=S)NC2CCCCC2)cc1	6.3µM*	0%	4	5%[57.1 µM]
CN(C(=O)Cn1cnc2onc(-c3ccc(F)cc3)c2c1=O)c1ccccc1Cl	26%	.	0	-6%
COC(=O)c1ccccc1NC(=O)c1noc2c1CSc1ccccc1-2	14µM*	.	-8	-4%
O=S(=O)(c1cccc(C(F)(F)F)c1)n1c(/C=C/c2ccccc2)nc2ccccc21	23%[57.1 µM]	.	-61*	0%[57.1 µM]
CC1=NN(c2ccc(Cl)cc2)C(=O)C1	1%[57.1 µM]	11%	?	1%[57.1 µM]
Cc1ccc2cc(C=C(C#N)C#N)c(N3CCCCC3)nc2c1	1µM*	-8%	19	-5%
O=C(Cc1ccc(Br)cc1)Nc1cccc(S(=O)(=O)N2CCOCC2)c1	2%	.	-3	-1%
COc1ccc(OC(=O)N(CC(=O)O)Cc2ccc(OCCc3nc(-c4ccccc4)oc3C)cc2)cc1	.	.	-2	.
C/C=C/c1ccccc1OCCCN1CCC(C(O)(c2ccccc2)c2ccccc2)CC1	.	.	-4	.
CCn1cc(C(=O)NCC(=O)OC)c2cc(OC)c(OC)cc2c1=O	-2%[57.1 µM]	2%	3	-2%[57.1 µM]
O=C(/C=C/c1c(Cl)cccc1Cl)N1CCN(c2ncccn2)CC1	7%[57.1 µM]	-3%	-2	2%[57.1 µM]
COc1ccc(-c2nc(-c3ccccn3)no2)cc1	10%	24%	-74*	5%
SMILES	TrxR1 inh	GALK inhibitor	PI4K2A inh	TrxR1 substrate
N#CC1=C(N)SC(N)=C(C#N)C1c1ccc([N+](=O)[O-])cc1	50µM*	-3%	11	-1%
COc1ccc(CNC(=O)c2sc3nc4n(c(=O)c3c2C)CCCCC4)cc1	7.1µM*	.	-2	23%
Nc1ccc(Oc2ncccn2)cc1	-15%	-1%	-54*	-7%
O=C(Nc1ccccc1C(=O)OCc1cc(=O)n2c3c(sc2n1)CCCC3)c1ccccc1	5%[57.1 µM]	.	4	-3%[57.1 µM]
COc1cc(NS(=O)(=O)c2ccc(NC(=S)NC(=O)c3ccco3)cc2)ncn1	-8%[57.1 µM]	7%	-2	-2%[57.1 µM]
COc1cc2[nH]c(Cl)c([N+](=O)[O-])c2cc1OC	1.4µM*	7%	-12	3%
CC(=O)N1CN(Cc2ccccn2)Cc2c1sc1c2CCCC1	50µM*	-2%	-3	-2%
CCC(c1nnnn1C(C)(C)CC)N(CCCN1CCOCC1)Cc1cc2cccc(C)c2[nH]c1=O (stereo not given)	35µM*	0%	6	15%
CC(C)(C)n1ncc2c(=O)n(Cc3ccccc3CS(=O)(=O)c3ccccc3)cnc21	7%	.	.	-7%
